Results reported in the supplement of paper PMC8728848.
Only a selection was taken, and the strongest signals are over-represented in it overall.

Tests used:
Experiment in all cases: glycan array binding signal (z-score within array); higher = stronger binding
Conditions in all cases: glycan notation: IUPAC condensed, linker removed
[1] = target: Fuc(a1-2)Gal(b1-3)[Fuc(a1-4)]GlcNAc
In short: (§1)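 Glycan array binding is given as a within-array Z-score, which can be read as non-binding when negative. The arrays, 3228 of them, came from the Consortium for Functional Glycomics database and were retained only where the protein sequence was available. Z-scores were averaged across arrays of the same protein sequence at different concentrations or buffers and across linkers.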

[2] = target: Fuc(a1-2)Gal(b1-4)[Fuc(a1-3)]GlcNAc(b1-2)Man(a1-3)[Fuc(a1-2)Gal(b1-4)[Fuc(a1-3)]GlcNAc(b1-2)Man(a1-6)]Man(b1-4)GlcNAc(b1-4)GlcNAc
In short: as §1

[3] = target: Fuc(a1-2)[GalNAc(a1-3)]Gal(b1-4)GlcNAc(b1-2)Man(a1-3)[Fuc(a1-2)[GalNAc(a1-3)]Gal(b1-4)GlcNAc(b1-2)Man(a1-6)]Man(b1-4)GlcNAc(b1-4)GlcNAc
In short: as §1

[4] = target: Fuc(a1-3)[Gal(b1-4)]GlcNAc
In short: as §1

[5] = target: Fuc(a1-3)[Gal(b1-4)]GlcNAc(b1-4)Gal(b1-4)[Fuc(a1-3)]GlcNAc
In short: as §1

[6] = target: Gal(b1-3)[Fuc(a1-4)]GlcNAc(b1-2)Man(a1-3)[Gal(b1-3)[Fuc(a1-4)]GlcNAc(b1-2)Man(a1-6)]Man(b1-4)GlcNAc(b1-4)GlcNAc
In short: as §1

[7] = target: Gal(b1-4)GlcNAc(b1-2)Man(a1-3)[GlcNAc(b1-2)Man(a1-6)]Man(b1-4)GlcNAc(b1-4)GlcNAc
In short: as §1

[8] = target: Gal(b1-4)GlcNAc(b1-3)GalNAc
In short: as §1

[9] = target: Gal(b1-4)GlcNAc(b1-3)[GlcNAc(b1-6)]Gal(b1-4)GlcNAc
In short: as §1

[10] = target: Gal3S(b1-3)[Fuc(a1-4)]GlcNAc
In short: as §1

[11] = target: Gal3S(b1-4)[Fuc(a1-3)]Glc6S
In short: as §1

[12] = target: GalNAc(a1-3)Gal
In short: as §1

[13] = target: GalNAc(b1-3)Gal(a1-6)Gal(b1-4)Glc
In short: as §1

[14] = target: Glc(b1-6)Glc
In short: as §1

[15] = target: GlcNAc(a1-4)Gal(b1-4)GlcNAc(b1-3)Gal(b1-4)GlcNAc(b1-3)Gal(b1-4)GlcNAc
In short: as §1

[16] = target: GlcNAc(a1-4)Gal(b1-4)GlcNAc(b1-3)Gal(b1-4)[Fuc(a1-3)]GlcNAc(b1-3)Gal(b1-4)[Fuc(a1-3)]GlcNAc
In short: as §1

[17] = target: GlcNAc(b1-2)Gal(b1-3)GalNAc
In short: as §1

[18] = target: GlcNAc(b1-2)Man(a1-3)[GlcNAc(b1-2)Man(a1-6)]Man(b1-4)GlcNAc(b1-4)[Fuc(a1-6)]GlcNAc
In short: as §1

[19] = target: GlcNAc(b1-3)Gal
In short: as §1

[20] = target: GlcNAc(b1-3)Gal(b1-3)GalNAc
In short: as §1

[21] = target: Neu5Ac(a2-3)Gal(b1-3)[Neu5Ac(a2-6)]GalNAc
In short: as §1

[22] = target: Neu5Ac(a2-3)Gal(b1-4)GlcNAc(b1-3)Gal(b1-4)[Fuc(a1-3)]GlcNAc
In short: as §1

[23] = target: Neu5Ac(a2-3)Gal(b1-4)[Fuc(a1-3)]GlcNAc(b1-3)GalNAc
In short: as §1

[24] = target: Neu5Ac(a2-3)Gal(b1-4)[Fuc(a1-3)]GlcNAc(b1-6)[Gal(b1-3)]GalNAc
In short: as §1

[25] = target: Neu5Ac(a2-3)Gal6S(b1-4)GlcNAc
In short: as §1

[26] = target: Neu5Ac(a2-6)Gal(b1-4)GlcNAc(b1-2)Man(a1-3)[GlcNAc(b1-2)Man(b1-4)GlcNAc(b1-2)Man(a1-6)]Man(b1-4)GlcNAc(b1-4)GlcNAc
In short: as §1

[27] = target: Neu5Ac(a2-6)GlcNAc(b1-4)GlcNAc(b1-4)GlcNAc
In short: as §1

[28] = target: Neu5Ac9Ac(a2-3)Gal(b1-4)GlcNAc
In short: as §1

[29] = target: Neu5Gc(a2-3)Gal(b1-4)GlcNAc
In short: as §1

B1: BSR4 (Toxoplasma gondii), Q95NL6 (protein)
chain: MVMMGSMQQRRGGLRSNARQLLAVCMSGVVFFSSGQAVADNLLEGLLHRTLQQQVEVTSRLTVAGSDAKCDFFTPATQDSPPVSGSLTLSKGRMTATFECSATQALSISTIPTNIEQNVCDPKKTTNGTVCQFGANGSAGTEVTLKDLLETDRIVNWKVNEQREESNKSQKWSLELHNEDLPLTDKAFVVGCQATSAARGTESGKTAACKLTVNVEARASSLAENNVVTCAYGKGSNPNPVEVEMSTEKNTLTINCGSDGSLQPTTYAEEYCVADSKDVNRCSTTRFVEIFPKFLKSWWVTETQKRTSATLTIPQTDLPEADQQFLVGCVPKKTAPEDPKKDKESGTETGAPTSCTVLVTVKAASSASHASPTVQILAAASSAAA
[1]
  glycan array binding signal (z-score): 0.187
[2]
  glycan array binding signal (z-score): 1.41
[3]
  glycan array binding signal (z-score): -0.071
[4]
  glycan array binding signal (z-score): 0.23
[5]
  glycan array binding signal (z-score): 1.44
[6]
  glycan array binding signal (z-score): 1.39
[7]
  glycan array binding signal (z-score): -0.349
[8]
  glycan array binding signal (z-score): 0.454
[9]
  glycan array binding signal (z-score): 0.261
[10]
  glycan array binding signal (z-score): 5.04
[11]
  glycan array binding signal (z-score): 0.993
[12]
  glycan array binding signal (z-score): -0.538
[13]
  glycan array binding signal (z-score): -0.617
[14]
  glycan array binding signal (z-score): -0.765
[15]
  glycan array binding signal (z-score): -0.25
[16]
  glycan array binding signal (z-score): 1.8
[17]
  glycan array binding signal (z-score): 0.324
[18]
  glycan array binding signal (z-score): 7.79
[19]
  glycan array binding signal (z-score): -0.636
[20]
  glycan array binding signal (z-score): 1.23
[21]
  glycan array binding signal (z-score): 0.026
[22]
  glycan array binding signal (z-score): 0.289
[23]
  glycan array binding signal (z-score): 3.61
[24]
  glycan array binding signal (z-score): 1.73
[25]
  glycan array binding signal (z-score): -0.227
[26]
  glycan array binding signal (z-score): -0.667
[27]
  glycan array binding signal (z-score): -0.434
[28]
  glycan array binding signal (z-score): 0.407
[29]
  glycan array binding signal (z-score): -0.102
